Source: PubChem (National Center for Advancing Translational Sciences (NCATS))
Many of the other results were omitted from the sample, so hits are more common in it than they were.
Pf Dd2 growth: qHTS Primary assay for Inhibitors of Plasmodium falciparum Dd2 growth in vitro; P. falciparum Dd2 growth, SYBR Green, 72 h; Potency, µM (titrated, usually from 28.9 µM), for inactives: at the top dose activity, negative = inhibition, actives largely listed as inhibitors; actives 4.3% (n = 120,000); active = well fitted inhibition curve with a large enough effect;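 also: plate controls were DMSO vehicle for no effect and reference drug for full effect; nearly all actives have a fitted effect of over 65% in size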
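Infected erythrocytes (Dd2, 0.3% parasitemia, 2.5% hematocrit final) are added to compound in RPMI-1640/Albumax II medium, grown 72 h at 37C in low oxygen, then lysed with saponin/Triton-X containing SYBR Green and read by fluorescence.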
Starred values were filed as active, the others as inactive; i = inactive; [ ] = remark or other dose. Potency is read from the fitted curve at half-maximal effect.

SMILES	Pf Dd2 growth
Cc1cc(C)n(-c2nc3ccccc3nc2Nc2cc(Cl)ccc2C)n1	31%
O=C1CCN(C(=O)[C@@H]2CCCN2Cc2ccc(C(F)(F)F)cc2)CCCCCCN1	-30%
COc1cccc(-c2cc(-c3nc(C4CC(=O)N(C5CCCCC5)C4)no3)[nH]n2)c1 (centres undefined)	5µM*
COCCNC(=O)C1c2ccccc2C(=O)N(c2ccccc2)C12CCCCC2 (centres undefined)	-18%
CCn1cc(CN(C)C(=O)CCc2ccc3c(c2)CN(C(C)=O)CCO3)c(C)n1	3%
O=C(CN1CCCCCC1)NCC1Cn2cccc2C(=O)N1Cc1ccccc1 (centres undefined)	4µM*
O=C1N2CCCC2CN1C1CCN(Cc2ccc(F)cc2)CC1 (centres undefined)	-2%[44.1 µM]
Cc1cccc(OCCSc2nc3ccccc3n2CC(=O)N2CCOCC2)c1	-7%
Cc1ccc2nc(Cl)c3cc(C(=O)NCCCN(C)Cc4ccccc4)sc3c2c1	7.9µM*
COc1ccc(-c2nnc([C@H]3CCN(C(=O)c4ccc(OC)c(OC)c4)C3)o2)cc1	i
CN(C)C(=O)CC1=C2CCCCC2N(C)C1=O (centres undefined)	-21%
Cc1nc(C)c(CCNS(=O)(=O)c2ccc(F)cc2)s1	47%
O=C(CN1CCN(Cc2ccc(F)cc2)C1=O)NCc1ccc(F)cc1	-16%
CNc1ccc(C(=O)N2CCC3(CCCNC3)C2)cc1 (centres undefined)	-15%
Cc1nc(CCNC(=O)NC2CCCCC2)no1	8%
COc1cccc(N2CCN(C(=O)c3cnn(C(C)(C)C)c3C3CCN(C(=O)OC(C)(C)C)CC3)CC2)c1	13µM*
COc1ccccc1N1CCN(c2ncc3c(n2)CCN(Cc2ccccc2F)C3)CC1	42%[5.79 µM]
CC(C)(CC(=O)O)CC(=O)N[C@H]1CO[C@H]2[C@@H]1OC[C@@H]2n1nnnc1Oc1ccc(-n2ccnc2)cc1	15%
O=C(c1ccccc1OCC1CCCNC1)N1CCCC1 (centres undefined)	-13%
Cc1cccc(NC(=O)C2c3ccccc3C(=O)N(CC(C)C)C23CCCC3)n1 (centres undefined)	3.5µM*
COc1ccc(CN2CC(Oc3ccccc3C(=O)NC3CC3)C2)cc1OC	i
COCCN1C(=O)c2ccccc2C(C(=O)Nc2cc(OC)cc(OC)c2)C12CCCC2 (centres undefined)	11µM*
O=C(Nc1ccc(Cl)cc1)N1CCC2(CC1)CC(=O)N(c1ccccc1)c1ccccc1O2	-18%
CCOc1ccccc1NC(=O)N1CC(C)Oc2ccc(Cl)cc21 (centres undefined)	15%
Cc1ccc(Cl)cc1N1CCN(C(=O)CCSCc2ccccc2F)CC1	i
SMILES	Pf Dd2 growth
COc1cccc(CN2C[C@@H]3C(C(=O)Nc4cncc(OC)c4)=NO[C@@H]3C2)c1	31%[44.1 µM]
Cc1ccc(CSc2nc3ccncc3n2Cc2nc(-c3ccccc3C)oc2C)cc1	11%
Cc1cc(C)c2oc(-c3ccc(NC(=O)c4cc(Br)ccc4Cl)cc3)nc2c1	10µM*
CN(Cc1cccnc1)c1ccc2ncc(Nc3ccc4c(c3)OCO4)n2n1	7.9µM*
O=C(c1ccccc1)N1CCC[C@H]1c1nc(-c2ccccc2Cl)no1	i
Cc1cc(C)n(-c2nc3cc(Cl)ccc3nc2Nc2ccc(CC(=O)O)cc2)n1	29%
CSc1nc(Nc2ccc(C)cc2C)cc(-c2ccccc2)n1	-28%
O=C(c1n[nH]c2c1CCCC2)N1CCc2c(nc3cc[nH]n3c2=O)C1	i
O=C(NCCc1cccs1)c1ccc(Cn2c(SCc3ccccc3)nc3cccnc32)cc1	11µM*
CCc1ccc(C2C(C(=O)Nc3ccccc3OC)=C(C)Nc3c(C(=O)Nc4ccc(C)cc4)cnn32)cc1 (centres undefined)	11µM*
CC(=O)N1CCC(N(CCCOC(C)C)C(=O)Nc2ccc(C)c(C)c2)CC1	4%
O=C(NCCCN1CCCc2ccccc21)c1ccc(N2CC3CC(C2)[C@H]2CCCC(=O)N2C3)nc1 (some centres undefined)	11µM*
Cc1ccccc1CCC1CCCN(S(C)(=O)=O)C1 (centres undefined)	-19%
COCCNC(=O)C1COC2(CCN(C(=O)c3ccc(F)cc3)CC2)N1C(=O)c1cccc(C)c1 (centres undefined)	-22%
O=C(c1ccccc1OC1CCN(C2Cc3ccccc3C2)CC1)N1CCCCC1	-18%
CN(C)C[C@H]1O[C@H](Cc2cc(-c3ccc(F)cc3)on2)CC[C@@H]1O	i
O=C(NC1CCCCC1)N[C@H]1CCN2C(=O)c3cc(-c4ccccc4)ccc3NC(=O)[C@H]12	8%[44.1 µM]
O=C(C1CC1)N1CCC(OC2CCN(Cc3cccnc3)CC2)CC1	-7%
O=C(CC(c1cccc2c1OCO2)c1c[nH]c2ccccc12)NCc1ccccc1 (centres undefined)	i
C=CCNC(=O)CCc1c(C)nn(-c2ccc(F)cc2)c1Oc1ccccc1F	i
COc1ccccc1N1CCCc2ncc(C(=O)N3CCCC[C@@H]3Cc3ccccc3)cc21	4.5µM*
CCN(Cc1cc(C)[nH]n1)CC1CCCN(CCc2cccc(OC)c2)C1 (centres undefined)	-17%
O=C(Nc1ccc(Cl)cc1)c1ccc(-n2cnnc2)cc1	-6%
C[C@H](O)c1onc(-c2ccccc2)c1C(=O)NC1CCCC1	-2%[44.1 µM]
CNC(=O)c1cn2c(n1)CN([S+](C)(=O)[O-])CC2	60%[44.1 µM]
SMILES	Pf Dd2 growth
O=C1NCc2ccccc2CC12CCCN2Cc1ccc(Cl)cc1 (centres undefined)	-13%
COc1cccc(S(=O)(=O)N2[C@@H]3CC[C@H]2CC(NC(=O)c2ccc(F)cc2)C3)c1 (some centres undefined)	i
Cc1ccc(CSCC(=O)N2CCN(c3cc(Cl)ccc3C)CC2)cc1	i
COc1ccc(NC(=O)C2CCCN(S(=O)(=O)c3ccc4[nH]c(=O)ccc4c3)C2)cc1Cl (centres undefined)	-12%
COC(=O)c1ccc2nc(C[C@@H]3C[C@@H](C(C)C)[C@H](CNC(=O)[C@@H]4CCCC[C@@H]4C(=O)O)C=C3C)[nH]c2c1	-13%
O=C(NCCCN1CCCCC1)c1ccc2c(c1)sc1nc(-c3ccc(F)cc3)cn12	2.8µM*
O=C(NCc1ccccc1)c1nnc(Cc2cccc(F)c2)o1	30%[0.594 µM]
Cc1ccc(C(C)C)c(OCC(=O)Nc2c(C(=O)c3ccccc3)oc3ccccc23)c1	11%
O=C1NCCCN1C1CCN(Cc2ccc(C(F)(F)F)cc2)CC1	-16%[44.1 µM]
C[S+](=O)([O-])N1CCC(Cn2ccc3c(N4CCOCC4)nc(-c4cccc5[nH]ncc45)cc32)CC1	i
COc1cc2c(cc1OC)C(CNC(=O)Cc1ccccc1)N(C(=O)NC(C)C)CC2 (centres undefined)	i
Cc1ccccc1NC(=O)Cn1c(=O)n(CCCCCC(=O)NCc2ccc3c(c2)OCO3)c(=O)c2sccc21	i
O=C1CCN(S(=O)(=O)c2ccccc2)CCCN(Cc2ccccc2)CCN1	8.9µM*
Clc1ccc(-c2cnc([C@@H]3COCCN3C3CCCCC3)[nH]2)cc1	-27%[44.1 µM]
Cc1ccccc1S(=O)(=O)N1CCCC(CCC(=O)NCc2ccc(F)cc2)C1 (centres undefined)	-8%
Cc1ccc(N2CC(c3nnc(Cc4ccc(F)cc4)o3)CC2=O)cc1 (centres undefined)	-2%
